Bioassay records deposited in PubChem BioAssay by National Center for Advancing Translational Sciences (NCATS).
A selection: hits, their analogues and other compounds. The true share with any hit is near 19%.
Giardia killer = Giardia lamblia killing | Giardia lamblia trophozoite viability | activity change, % at 7.66 µM, hits read low | actives 0.15% (n = 340,000); in the data active = activity change below about -80%; inconclusive = between about -30% and that limit;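 note: parasites exposed to compound for two days anaerobically before the ATP read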
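Luminescent ATP signal served as the viability read-out, measured 15-30 min after adding ATP detection reagent to trophozoites that had been incubated with compounds for 48 hrs at 37 deg C anaerobically at 100 cells/well.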
ELG1 repair inh = blocks ELG1-dependent DNA repair in HEK293T cells; AID 504467; actives 2.3% (n = 330,000); Potency, µM (series often up to 46.1 µM), actives largely listed as inhibitors; HEK293T ELG1-luciferase reporter, luminescence, 16 h; DNA damage induced by 5-fluorouridine; note: nearly all actives have a fitted effect of over 55% in size
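Overnight (16 hr) co-exposure of 2,000 cells/well to 5-fluorouridine and compound at 37 °C preceded detection. Luciferase was quantified via ONE-Glo luminescence; loss of signal denotes inhibition.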
TDP1 cell CPT = DT40-hTDP1 cell growth loss with CPT. chicken DT40 Tdp1-/-;hTDP1 cells + 20 nM CPT, ATP luminescence, 48 h. Potency, µM (titrated, usually from 46.2 µM), usual class: inhibitors. actives 12% (n = 420,000); note: nearly all actives have a fitted effect of over 55% in size
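Cell growth measured by CellTiter-Glo luminescence after a minimum 48 h, 37 C compound exposure with 20 nM CPT in Tdp1-knockout DT40 cells stably expressing hTDP1, seeded 400/well; qHTS titration format.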
IL1B secr inh = inflammasome signaling inhibition, IL-1 beta readout | AID 743279 | THP-1 LPS/ATP IL-1B secretion, AlphaLISA, 16 h; hits give low values | actives 4.7% (n = 360,000) | activity change, % at 57.5 µM; in the data active = activity change below about -50%; inconclusive = mostly about -30% to -49%
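Secreted IL-1B measured by AlphaLISA bead assay after 16 h compound exposure of THP-1 cells; compounds (final up to 57.5 uM) added 1 h before LPS (250 ng/mL) and ATP (1.25 mM) stimulation; lower signal means less secretion.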
TDP1 cell noCPT = qHTS for Inhibitors of human tyrosyl-DNA phosphodiesterase 1 (TDP1): qHTS in cells in absence of CPT. DT40 Tdp1-/- hTDP1 cells, no CPT, ATP luminescence, 48 h. Potency, µM (doses to about 46.2 µM), usual class: inhibitors. actives 15% (n = 420,000). AID 686978, 2013; note: nearly all actives have a fitted effect of over 55% in size
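Luminescent ATP content (CellTiter-Glo) served as the growth readout. Knockout chicken DT40 cells expressing human TDP1 were exposed to compounds without camptothecin for a minimum 48 hr at 37 °C.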
TDP1 block = blocks human tyrosyl-DNA phosphodiesterase 1; recombinant TDP1, AlphaScreen DNA substrate cleavage; Potency, µM (doses to about 130 µM), actives largely listed as inhibitors; Q9NUW8; actives 0.28% (n = 350,000); AID 485290; note: nearly all actives have a fitted effect of over 40% in size
Target sequence (Q9NUW8 whole entry, looked up): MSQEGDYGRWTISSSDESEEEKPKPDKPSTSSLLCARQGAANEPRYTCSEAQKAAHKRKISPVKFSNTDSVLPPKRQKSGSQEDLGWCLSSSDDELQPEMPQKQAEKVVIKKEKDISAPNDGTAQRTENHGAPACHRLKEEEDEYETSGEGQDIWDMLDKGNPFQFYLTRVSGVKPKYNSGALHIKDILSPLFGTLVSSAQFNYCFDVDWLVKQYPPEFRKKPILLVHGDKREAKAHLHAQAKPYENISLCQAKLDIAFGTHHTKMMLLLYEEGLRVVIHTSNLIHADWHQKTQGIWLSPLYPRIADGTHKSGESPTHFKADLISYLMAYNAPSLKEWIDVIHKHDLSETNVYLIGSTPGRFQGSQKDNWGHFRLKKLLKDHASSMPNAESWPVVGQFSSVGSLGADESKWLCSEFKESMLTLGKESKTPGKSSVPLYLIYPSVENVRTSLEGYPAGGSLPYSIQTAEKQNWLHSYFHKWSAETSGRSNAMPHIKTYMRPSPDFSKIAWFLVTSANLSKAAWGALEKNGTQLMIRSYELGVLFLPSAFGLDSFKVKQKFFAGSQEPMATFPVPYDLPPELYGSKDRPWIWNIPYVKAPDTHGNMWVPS
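Compounds were preincubated with Tdp1 (1 nM final) for 15 min at room temperature before substrate (15 nM final) started a 5 min reaction; beads (10 ug/ml final) were then added for 10 min before AlphaScreen detection.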
Hits are given with their value; 0 = inactive; ? = inconclusive; - = not tested or not shown; [ ] = another dose, or the depositor's remark. Unless noted, calls come from the whole dose curve; as a rule, active = well fitted curve in the direction sought with a large enough effect; inconclusive = small, poorly fitted or top-dose-only effect, or another doubt; inactive = no such curve, though single readings can be large; an effect the other way counts as inactive or inconclusive.

SMILES	Giardia killer	ELG1 repair inh	TDP1 cell CPT	IL1B secr inh	TDP1 cell noCPT	TDP1 block
COCCNC(=O)COc1ccc(C)cc1C(=O)c1cc(C#N)c(=O)n(C2CC2)c1	0	0	0	0	0	0
CCOc1cc(/C=C2\SC(=S)N(N3CCOCC3)C2=O)ccc1O	0	0	0	0	0	-
CCCCCCCC1CC(CSC(=N)N)OC1=O (stereo unspecified)	0	0	14.6µM	-98.5	20.6µM	0
CC1(C)Cc2nc3sc4c(=O)[nH]cnc4c3cc2CS1	0	?	?	?	?	0
CC1=C(c2ccc(C)c(C)c2)S(=O)(=O)N(Cc2ccc(C(=O)NC(C)c3ccccc3)cc2)C1=O (stereo unspecified)	-	-	0	-	0	0
O=C(CNS(=O)(=O)c1cccc(F)c1)OCC(=O)N1CCCC1=O	0	0	0	0	0	0
Cc1nc(C)c(C(=O)N2CCc3c(cnc(C)c3CNC(=O)c3cncs3)C2)s1	-	-	0[9.04 µM]	-	0	-
CCN1/C(=C/c2ccc3cc(C)ccc3[n+]2CC)Sc2ccc3sccc3c21	0	-	0.92µM	0	0.581µM	-
O=C(CN1CCN(S(=O)(=O)c2ccc(Cl)cc2)CC1)NCC1(N2CCOCC2)CCCCC1	0	0	?	0	0	0
Cn1c(N/N=C2\CCCc3ccccc32)nc2c1c(=O)n(Cc1ccccc1)c(=O)n2C	0	0	23µM	0	?	0
Cc1ccc(N(C(=O)c2snc(C(N)=O)c2N)C(C(=O)NCC2CCCO2)c2ccc(C)o2)c(C)c1 (stereo unspecified)	0	0	18µM	?	16µM	-
O=C(NCC1CCCO1)/C(=C\c1cccc([N+](=O)[O-])c1)NC(=O)c1ccccc1 (stereo unspecified)	0	0	0	0	0	0
CCCOc1c(Cl)cc(C(=O)Nc2ccc3c(c2)OCO3)cc1OCC	0	?	?	-56	?	0
O=C1c2ccccc2C(Nc2cccc(C(F)(F)F)c2)N1Cc1ccco1 (stereo unspecified)	0	?	23.1µM	0	16.4µM	0
COc1ccc(Cc2c(C(C)(C)C)nc3ccc(C)cn23)c(C)c1	-	-	15µM	0	13µM	-
O=C(Oc1c(-c2ccccc2)c(=O)n2c3c(cccc13)CC2)c1ccc(Cl)cc1	0	?	0	0	21µM	0
O=C(N/N=C/c1cccc(Oc2ccc([N+](=O)[O-])cc2[N+](=O)[O-])c1)c1cncc(Br)c1	0	0	?	0	18µM	0
COc1ccc(CN(C)C(=O)c2cc(-c3ccccc3)nc3ccc(C)cc23)c(OC)c1	-	-	5.8µM	?	5.8µM	-
O=C(Nc1ccc(OC(F)F)c(Cl)c1)Nc1ccc2c(c1)OCO2	0	0	?	-78.9	16.4µM	0
CCOC(=O)C1=C(CS(=O)(=O)c2ccc(C)cc2)NC(=O)NC1c1ccc(C(C)C)cc1 (stereo unspecified)	-	-	18µM	-	12µM	0
COc1ccc(-c2cc(C(=O)Oc3ccc(C)cc3)c3cc(C)ccc3n2)cc1	-	-	0	-	0	0[12.3 µM]
C=Cc1ccc(CSc2nc(-c3ccc(C)cc3)nc3c2Cc2c(CO)cnc(C)c2O3)cc1	-	-	15µM	-	16µM	0
CCCCNC(=O)COc1ccccc1[N+](=O)[O-]	0	?	0	0	0	0
COc1ccc(C(=O)/C=C/c2ccccc2)c(O)c1	0	?	?	-99	23µM	0
O=C(NCC(c1cccnc1)N1CCN(c2ccccc2)CC1)c1ccco1 (stereo unspecified)	0	-	0	0	0	-
CO/N=C/c1ccc(N2CCN(C(=O)c3ccc(C)cc3)CC2)c([N+](=O)[O-])c1	0	20.6µM	18.4µM	0	14.6µM	0
O=C(NCc1ccccc1)c1c2c(nc3ccccc13)C(=O)N(C1CCCCC1)C2	-	-	16.4µM	-	18.4µM	0
O=C(NC1CC(=O)N(c2ccc(Cl)cc2)C1)c1ccc(S(=O)(=O)N2CCOCC2)cc1 (stereo unspecified)	-	-	0	-	0	0
